# Laboratory results from the supplement of paper PMC6555819.
# System: VDR:RXRa (NR concentration 270 nM, RXRa partner concentration 90 nM)
# Test: PBM binding z-score (relative to random genomic background probes); higher = stronger binding; sequences stand for … in GC…GCGATTGACAGCGTAGAATGAAGG
# Protocol: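 Protein-binding microarray (Agilent 4x180K custom design, double-stranded 60-nt probes: 5' GC cap, 34-nt variable region, 24-nt constant primer region; full probe sequence given). Purified or IVT nuclear receptor:RXRα heterodimers (3:1 NR:RXRα, mostly 270:90 nM) or homodimers were incubated for 1 h in PBS with 2% milk and no ligand, then detected with Alexa488 antibodies. Fluorescence from o1-orientation probes (~5 replicates averaged) was converted to z-scores against 500 random hg19 background probes. Variable regions are seed direct-repeat (DR0–DR5) sites, all their single-nucleotide variants and half-site ablations.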
row,Sequence,PBM binding z-score
1,ATGTCTAGGTAACCAAGTTCAGTGAATGCCGAAC,3.97
2,ATCTCTAGATAAAGTTCAGTGAAAGATCGATAGA,1.03
3,TGTCAAAGTTCAAAGGTAATGTAAGTATCCACAC,4.69
4,CGTACAAGGTCAAGGTCAGTGAAAGAGACTCGAA,4.98
5,TCTTCTAGATCAAGCAGGTTAAGAAAGCCTGAGT,0.623
6,CCTAACGGGTCACTGACAGGTTATAGCATTTGGA,3.21
7,CGTCCAAGGTCAGCAGGTCTGTGAAAGCGACGTG,4.69
8,ATCGAAAGGTCGTGAGGTGAGAATACAGAAAGGC,3.48
9,TCGAGTAGGGTAGTCGGGGCATTCAGCCAACATA,0.167
10,GCAGACAGCTGAAACGCAGGTAACTCAGGGTGGC,-0.826
11,ATATATAGGTTACATCCGGGTCATTCAGGCTATG,4.58
12,CCTTACGGGTCACGAGGTTATAGCGCGACGAGCG,4.99
13,GCATATAGGTAATACAAGGTGGAAGTCCGATTGT,-0.118
14,TGAATGAGCTTAAAGATCAGGGAACGTGGCGTCG,-0.548
15,ATCACTAGGTAACAAGTTCAGTGAAAGAGAGGAC,1.6
16,ACAGACACGTGATGAAGGTAACTCAGGCTATCAT,0.0575
17,AGAGTGAGGTTATACGTAGATCAGGGAAGAAAGT,1.6
18,ACAGACAGGTGATGAAGGTAACACAGGCTATCAT,0.561
19,CCTCGGAGGACAACAGGAGGTCGGAGCTGCCAGA,-0.0445
20,TCTAGTTGGTCACGGAGGTCACGCACGACGGGTA,5.99

row,Sequence,PBM binding z-score
1,TCTATTAGTTGATTAGGGCTACCGAAACAGCGGA,0.473
2,CCGACTGGGGCACGGTTACCATAACGCACAGCCA,-0.636
3,TCGAGTAGGTTACCAATGGGGCATTCAGCTTTCT,0.0745
4,CGAACTAGGTCACGGACAGTGAATCTCCGCACGC,2.74
5,ATCGCTAGGTAAAGTTCAGTGAAAGATCGATAGA,0.735
6,ACAGACAGGTGAGAGAAGGTAACTCAGCTGGACG,-0.382
7,AGTCAAAGTTCACTACGTAACGTAAGATTCAGCT,3.72
8,TCATATAGGTAAATGCTAGGTGCAAGTCCGATCT,0.809
9,CTTCAAAGTTCAAGGTAACGTAACAGAAAGCAGC,3.51
10,AGAACGAGGGCAATGTGTTGATAGCACGGGTGGC,0.824
11,CAGCCTAGGTCAGGGCCAGGATAGGAGGAACGTT,0.0936
12,GAAACGAGGGCATTCGAGTTGATAGCATGGCGAT,3.97
13,GCTTGTAGATCAAGGTCAAGAAAGACTAAGCTAA,2.67
14,AGTCAAAGTTCATCTAGGTAACGTCAGATATGCT,5.17
15,TCATATAGGTAAACACGTGAAAGTCCGTAAGTTA,0.885
16,TCTTGTAGATCAAAGGTTAAGCAAGCCGAAGCCT,1.65
17,GTACCAAGTTGAATAGGTCGTTGATGAGTAGGCG,0.387
18,TCTCTTAGTTGAAGGGCAACCGACGAGTCCGTTT,0.951
19,CCTCGTTGGTCAAGGTCACACACGCTATAGGTAC,3.93
20,ATAACAAGGTGATCGTGAGGTCGTTGATACTAAC,2.97
